The campaign covered roughly 13,000 compounds. About 3,200 (25%) showed an effect of 50% or more. The list shows a part of the results.

In this assay the test system is P. falciparum stage V gametocytes. Set-up: BacTiter-Glo ATP luminescence viability of purified stage V gametocytes in 384-well plates, per cent inhibition versus DMSO. As to conditions: 48 h, 5 µM; inhibitor.
Usually % Inhibition stands for the drop in the measured response relative to a control, in per cent. With `COc1cccc2cc(C(=O)N[C@@H](CC(C)C)C(=O)N[C@H](C=NN3CC(=O)NC3=O)CC(C)C)oc12` [TCMDC-136063], the “% Inhibition” value is recorded as 6.388%. Consider `O=C(NCc1ccc(F)cc1)c1ccc(N2CCN(c3ccncc3)CC2)cn1` [TCMDC-135157], for which the “% Inhibition” value amounted to 0.3973%. `CC1(C)NC(N)=NC(=N)N1OCC1CCCCC1` [TCMDC-131616]: the “% Inhibition” value is given as -0.7745%. Consider `COc1cc(Br)c(NC(=O)Nc2ccc(C(F)(F)F)c(O[C@@H]3CCN(C)C3)c2)cc1OC` [TCMDC-135186], for which the “% Inhibition” value is listed as -75.17%. For `COc1ccc(NC(=O)CCNc2cc(C)nc(NCCc3ccc(F)cc3)n2)cc1` [TCMDC-134864] the value was 55.47%; for `CN1CCC(NC(=O)c2cc(Oc3ccc4c(c3)CCN4C(=O)Nc3cccc(C(F)(F)F)c3)ccn2)CC1` [TCMDC-141751], 51.02%; for `Cc1nc2nc(N)nc(N)c2c(C)c1Cc1ccc(N)cc1` [TCMDC-137633], -5.029%. As to `COc1ccc2nccc([C@@H](O)CN3CCC(NCc4cnc5snnc5c4)C(F)C3)c2c1` (stereo partly drawn) [TCMDC-141752], the “% Inhibition” value is 25.48%. As to `COc1ccc(C)cc1NC(=O)CSc1nc2cccnc2n1C1CCCCC1` [TCMDC-123649], the “% Inhibition” value was 3.671%.

Consider `CCOc1cc(C)ccc1C1CCN(CCCCNC(=O)c2coc(-c3ccc(Cl)cc3)c2)CC1` [TCMDC-138530], for which the “% Inhibition” value is recorded as -52.9%. The figure for `CC1=C(C(=O)Nc2ccccc2)C(c2ccc([N+](=O)[O-])cc2)n2ncc(C(=O)Nc3ccccc3)c2N1` (stereo not drawn) [TCMDC-125283] is 50.23%. For `NC(=O)c1cccc(Nc2nccc(Nc3ccc4[nH]c(-c5ccccc5)cc4c3)n2)c1` [TCMDC-138678] the value was -94.87%; for `COc1ccc(C(=O)Nc2cc(Br)c3c(c2)CNCC3)cc1C(F)(F)F` [TCMDC-139728], 19.24%; for `O=C(/C=C/c1ccc(C(F)(F)F)cc1)NCCCCCN1CCCN(C(=O)Nc2cccc(Cl)c2)CC1` [TCMDC-136108], -11.12%. For `O=C1c2ccccc2C(=O)N1c1ccc(S(=O)(=O)N2CCOCC2)cc1` [TCMDC-125740], the “% Inhibition” value is on record as 8.047%. Turning to `Cc1ccc2cc(C3NC(=O)c4ccccc4N3)c(Cl)nc2c1` (stereo not drawn) [TCMDC-124480], the “% Inhibition” value is given as -10.78%. For `CC(C)(c1ccccc1)c1ccc(O)c(CN2CCOCC2)c1` [TCMDC-124276] the value was -17.17%. Consider `COc1ccc2ncc(Cl)c(CCN3CCC(NCc4ccc5c(n4)NC(=O)CO5)CC3)c2c1` [TCMDC-141808], for which the “% Inhibition” value is -9.673%. For `O=C(Nc1ccc(Cn2ncc(N3CCCNCC3)c(Cl)c2=O)cc1)Nc1cccc(Oc2ccccc2)c1` [TCMDC-133316] the value was 4.228%. For `COc1cc(C(=O)Nc2cccc(-c3nc4ccccc4[nH]3)c2)cc(OC)c1OC` [TCMDC-125848], the “% Inhibition” value was -4.164%. For `CCc1c(CCNCCCCCCNCCc2ccc3c(c2C)OCO3)ccc2c1OCO2` [TCMDC-132093], the “% Inhibition” value stood at 97.88%. The figure for `CC(CN1CCN(C)CC1)C(=O)Nc1ccc(-c2ccc(-c3nc4ccccc4[nH]3)cc2)cc1` (stereo not drawn) [TCMDC-137148] is 72.16%; for `CC[C@H](C)CNC(=O)c1cncc(-c2ccc(CNC3Cc4ccccc4C3)cc2)c1` [TCMDC-134240] it is -0.9583%; for `O=C(Nc1ccc(OC2CCN(Cc3ccsc3)C2)c(Cl)c1)c1ccsc1` (stereo not drawn) [TCMDC-133947] it is 1.522%. Turning to `COc1ccc(Cl)cc1NC(=O)C(C)Nc1ccc(-c2ccccc2)cc1` (stereo not drawn) [TCMDC-123559], the “% Inhibition” value is -53.48%. For `Cc1cc(Nc2cccc(C(F)(F)F)c2)nc(N)n1` [TCMDC-124264], the “% Inhibition” value is recorded as 7.363%. With `Cn1cnc(CCNC(=O)c2cccc(-c3csc(-c4nc5ccccc5[nH]4)c3)c2)c1` [TCMDC-132501], the “% Inhibition” value is on record as 74.26%. Consider `COc1cc2nccc(Nc3ccc(NC(=O)c4ccc(C)cc4)c(O)c3)c2cc1OC.Cl` [TCMDC-138197], for which the “% Inhibition” value is listed as 20.08%. In the case of `COc1ccc2nc(C)cc(Nc3ccc(Oc4ccc(Cl)cc4)c(Cl)c3)c2c1` [TCMDC-123477], the “% Inhibition” value is listed as -13.35%. For the compound `CCN(CC)CCN(Cc1ccc(-c2ccc(Br)cc2)cc1)C(=O)Cn1c(CCc2cccc(F)c2F)nc(=O)c2ccccc21` [TCMDC-141305], the “% Inhibition” value is 51.66%. Turning to `CCOc1cc(C)ccc1C1CCN(CCCCNC(=O)c2nc(-c3ccc(C(F)(F)F)cc3)[nH]c2C)CC1` [TCMDC-138585], the “% Inhibition” value was -10.92%. Consider `O=C(CCc1cnc[nH]1)Nc1ccc(-c2cccc(-c3nc4ccccc4[nH]3)c2)cc1` [TCMDC-132150], for which the “% Inhibition” value was 3.081%. As to `COc1ccc2nccc([C@@H](O)CN3CCC(NC(=O)C(=Cc4ccc(C#N)cc4)c4ccc(-c5ccccc5)cc4)CC3)c2c1` [TCMDC-141112], the “% Inhibition” value stood at -10.17%. `Cc1nnc2c(NC(=O)NC3CCCC3)cc3cc(-c4ccc(CN(C)C)cc4)ccc3n12` [TCMDC-136487]: the “% Inhibition” value is listed as 88.82%.

`O=c1cc(NCCCNC2CCc3ccc(Cl)cc32)[nH]c2ccccc12` (stereo not drawn) [TCMDC-139365]: the “% Inhibition” value is 84.72%. Consider `Cn1cncc1C(=O)Nc1cccc(-c2ccc(-c3nc4ccccc4[nH]3)s2)c1` [TCMDC-137055], for which the “% Inhibition” value was 40.39%. Consider `CCNc1cc(C)nc(Nc2ccc(NC(=O)C3CCCC3)cc2)n1` [TCMDC-124980], for which the “% Inhibition” value came out at -0.5513%. In the case of `CN1CC=C(c2c[nH]c3ccc(OC(=O)c4ccccc4)cc23)C1` [TCMDC-139100], the “% Inhibition” value was -51.1%. `O=C(Nc1cccc(CN2CCCN(Cc3ncc[nH]3)CC2)c1)c1cc2ccccc2s1` [TCMDC-141877]: the “% Inhibition” value came to 80.03%. With `CCN(CC)/C(=N/C(=N)NCc1cccc(Cl)c1)NCCCCCCN/C(=N\C(=N)NCc1cccc(Cl)c1)N(CC)CC` [TCMDC-131820], the “% Inhibition” value is reported as 122%. With `CN(C)c1ccc(CN2CCC(NC(=O)c3ccc(-c4cccc(F)c4)s3)CC2)cc1` [TCMDC-134327], the “% Inhibition” value was -0.6628%. In the case of `CC1(C)CCCN(Cc2c(O)ccc3c(=O)c(-c4nc5ccccc5s4)c(N)oc23)C1` [TCMDC-124009], the “% Inhibition” value was -3.964%. As for `Cc1cc(N[C@@H](Cc2ccccc2)C(=O)NCCOc2ccccc2)nc(NCCc2cccs2)n1` [TCMDC-134813], the “% Inhibition” value was 64.23%.

Consider `CCCCOC(=O)C1=C(C)NC2=C(C(=O)CC(c3ccc(OC)c(OC)c3)C2)C1c1ccc(O)cc1` (stereo not drawn) [TCMDC-125635], for which the “% Inhibition” value is reported as 28.36%. Regarding `COc1ccc(CCN(C)CCc2ccc(NC(=O)c3cccc4c(=O)c5ccccc5sc34)cc2)cc1` [TCMDC-131965], the “% Inhibition” value was 45.76%. As for `COc1ccc2nccc([C@@H](O)CN3CCC(NCc4nc5c(cc4F)SCC(=O)N5)C(F)C3)c2c1` (stereo partly drawn) [TCMDC-141681], the “% Inhibition” value is listed as -15.96%. The figure for `CCOc1c(CNCCCNc2cc(=O)c3ccccc3[nH]2)cc(I)cc1OC` [TCMDC-139847] is -35.79%; for `O=C(/C=C/c1ccc(Cl)c(Cl)c1)NCCCCCN1CCCC(CNS(=O)(=O)c2cccc(C(F)(F)F)c2)C1` (stereo not drawn) [TCMDC-139597] it is 100.9%; for `CCc1ccc(CNCC(CCNc2cc(=O)c3ccccc3[nH]2)NCc2cc(Br)cc(Br)c2)o1` (stereo not drawn) [TCMDC-140346] it is 67.8%.

Take `CN1CCN(CCCN(Cc2cccc(-c3cccc(CNC4CCCC4)c3)c2)C(=O)CCC2CCCC2)CC1` [TCMDC-140555]: the “% Inhibition” value was 119.1%. For the compound `Clc1ccc(-c2cc(-c3csc(NCCN4CCCCC4)n3)on2)cc1` [TCMDC-140321], the “% Inhibition” value turned out to be -2.378%. The figure for `CCOC(=O)c1[nH]c(-c2cccnc2)nc1NC(=S)NCc1ccccc1` [TCMDC-138784] is -4.964%. The figure for `CC(C)(C)c1ccc(CN2CCC(CNC(=O)c3cc(-c4ccccc4F)cs3)C2)cc1` (stereo not drawn) [TCMDC-134443] is 104.8%; for `COc1ccc(CCNCCCCCNCCc2ccc(Cl)cc2)cc1OC` [TCMDC-131269] it is 103.7%; for `O=C(Nc1ccc2oc(-c3ccc(Br)cc3)nc2c1)c1ccc([N+](=O)[O-])o1` [TCMDC-123698] it is 17.72%. Take `COCCNCc1ccc(-c2cccc(CN(C(=O)NCCc3ccccc3)C3CCN(Cc4ccccc4)CC3)c2)cc1` [TCMDC-140616]: the “% Inhibition” value was found to be 102.8%. The figure for `CC(Cc1ccc(NC(=O)[C@@H](C)NCCc2cccc(Cl)c2)cc1)NCCc1cccc(Cl)c1` (stereo partly drawn) [TCMDC-139831] is 101.6%.

For `COC(=O)c1cc(NC(=O)Nc2ccc(Cn3ncc(N4CCCNCC4)c(Cl)c3=O)cc2)cc(C(=O)OC)c1` [TCMDC-133324], the “% Inhibition” value was 3.06%.

For the compound `O=C(NCc1ccc(Cl)cc1)c1ccc(C(=O)NCC2CCCN2CC2CCCCC2)cc1` (stereo not drawn) [TCMDC-136754], the “% Inhibition” value was determined as -3.385%. In the case of `FC(F)(F)c1ccc2[nH]c(-c3ccc(-c4cccc(CNCCc5cccnc5)c4)s3)nc2c1.O=C(O)C(F)(F)F` [TCMDC-132874], the “% Inhibition” value amounted to 67.94%. Turning to `O=C(O)C(F)(F)F.OCCN1CCN(Cc2cccc(-c3ccc(-c4nc5cc(C(F)(F)F)ccc5[nH]4)s3)c2)CC1` [TCMDC-133028], the “% Inhibition” value is recorded as 0.1652%. As for `COc1ccc2nccc([C@@H](O)CN3CCC(NC(=O)c4cc5c(F)cc(F)cc5[nH]4)CC3)c2c1` [TCMDC-140781], the “% Inhibition” value is listed as -8.295%. Turning to `Cc1cccc2nc(-c3cccc(-c4cccc(C(=O)NCCN5CCCC5)c4)c3)[nH]c12` [TCMDC-132323], the “% Inhibition” value is given as 21.11%. As to `CCOC(=O)NCC(=O)Nc1cccc(-c2cccc(-c3nc4c(C)cccc4[nH]3)c2)c1` [TCMDC-137048], the “% Inhibition” value stood at -2.875%. For `CN(C)CCCNCc1ccc(-c2ccc(F)c(Cl)c2)o1` [TCMDC-125238], the “% Inhibition” value is listed as 41.34%.

With `O=C(Nc1ccccc1)N(Cc1ccc(-c2cccc(CNCc3ccc4c(c3)OCO4)c2)cc1)C1CCN(Cc2ccccc2)CC1` [TCMDC-140603], the “% Inhibition” value is 101.1%. As to `O=C(/C=C/c1ccc(Cl)c(Cl)c1)NCCCCCN1CCC(n2c(=O)[nH]c3ccccc32)CC1` [TCMDC-139330], the “% Inhibition” value was -42.06%. `Cc1cnc(C(=O)Nc2cccc(-c3csc(-c4nc5ccccc5[nH]4)c3)c2)cn1` [TCMDC-132401]: the “% Inhibition” value was -83.32%.

In the case of `CCC(Cc1cnc2nc(N)nc(N)c2n1)c1ccc(C(=O)N[C@@H](CCC(=O)O)C(=O)O)cc1` (stereo partly drawn) [TCMDC-137768], the “% Inhibition” value is on record as -32.96%.

Values taken from publication PMC4552634, “A New Set of Chemical Starting Points with Plasmodium falciparum Transmission-Blocking Potential for Antimalarial Drug Discovery” (PLoS ONE, 2015).
